# Inconclusive results are not listed. Unmarked numbers belong to inactive results. Calls of active or inactive are those of the source. Calls follow the shape of the dose curve; as a rule, active = well fitted inhibition curve with a large enough effect; inconclusive = small, poorly fitted or top-dose-only effect; inactive = flat fitted curve, though single readings scatter.
# Test system: KB-3-1
# Test: Cytotoxic Profiling of Annotated Libraries Using Quantitative High-Throughput Screening (AID 1296008); also: nearly all actives have a fitted effect of over 60% in size
# Conditions: Five cell lines viability, CellTiter-Glo ATP luminescence, 48-72 h; max response: stronger effect = lower value
# How it was run: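 Compounds were pin-transferred onto cells and incubated 48 or 72 hr at 37 degree Celsius, 95% humidity. CellTiter-Glo was added, plates sat 10 min at room temperature, then ATP-coupled luminescence was imaged as the viability read-out.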
# % is scaled to controls: 0 for no effect and ±100 for the full control effect.
SMILES,max response [%],outcome
O=C(OCC1OC(Oc2ccc(O)cc2COC(=O)C2(O)C(O)CCC(=O)C2OC(=O)C2C=CCC2)C(OC(=O)C2C=CCC2)C(O)C1O)C1C=CCC1 (centres undefined),6.15,–
CC(C)c1cc2c(c(O)c1O)[C@@]13CCCC(C)(C)C1[C@@H](O)[C@@H]2OC3=O (some centres undefined),7.44,–
COc1cc(/C=C/C(=O)O[C@H]2C[C@@H]3C(C(=O)O)=CO[C@@H](O[C@@H]4O[C@H](CO)[C@@H](O)[C@H](O)[C@H]4O)[C@@H]3[C@H]2C)ccc1O,–,inactive
CC1(C(=O)O)CCCC2(C)C3CC4C5CC3(CCC12)CC45C (centres undefined),4.9,–
C=C1C(O)CCC2(C)CC3(OC)OC(=O)C(C)=C3CC12 (centres undefined),3.24,–
COc1cc(C2Oc3c(OC)cc(CCCO)cc3C2CO)ccc1O (centres undefined),–,inactive
C/C=C1/[C@H](O[C@@H]2O[C@H](CO)[C@@H](O)[C@H](O)[C@H]2O)OC=C(C(=O)OC)[C@H]1CC(=O)OCCc1ccc(O)c(O)c1,4.42,–
CCCC1=CC2=C(CO1)C(=O)C(C)(O)C(OC(=O)c1c(C)cc(OC)cc1O)C2 (centres undefined),–,inactive
CC1(C)CCC[C@]2(C)C1CC=C(CO)[C@H]2CC/C(=C/CO)CO (some centres undefined),-0.734,–
C=C1CC[C@H]2[C@@](C)(CCC(OC3OC(CO)C(O)C(O)C3O)[C@@]2(C)CO)C1C(=O)CC1=CCOC1=O (some centres undefined),–,inactive
CC(C)(O)C1OC1C1=CC(=O)C2(C)OC2C1O (centres undefined),–,inactive
CC(=O)O[C@H]1C[C@@H](O)C(C)(C)C2C[C@@H](OC(C)=O)[C@@]3(C)C4=CCC(C(CO)CC(O)C5OC5(C)C)[C@]4(C)CCC3[C@]21C (some centres undefined),–,inactive
C=C[C@@]1(C)CCC2=C([C@H]1OC(C)=O)[C@H](OC(C)=O)CC1[C@](C)(C(=O)OC)CC[C@H](OC(C)=O)[C@]21C (some centres undefined),–,inactive
CC1=C2C(=O)C=C(CO)C2[C@H]2OC(=O)[C@H](C)[C@@H]2[C@@H](OC(=O)Cc2ccc(O)cc2)C1 (some centres undefined),–,inactive
O=C(NCCN1CCCC1)c1cc(-c2ccc(CN3CCOCC3)cc2)nc2ccc(F)cc12,–,inactive
CN1CCN(c2nc(-c3ccc(C(=O)NC4(C(=O)NCC#N)CCCCC4)cc3)cs2)CC1,-9.9,–
CC1(C)CC[C@]2(C(=O)O)CC[C@]3(C)C(=CCC4[C@@]5(C)C(=O)C[C@H](O)[C@@](C)(CO)C5CC[C@]43C)[C@@H]2C1 (some centres undefined),8.25,–
CC(=O)OC/C(=C/C(=O)O)CC[C@@H]1C(C)=CC(=O)[C@@H]2C(C)(C)CCC[C@@]12C,-6.11,–
C/C=C(\C)C(=O)OC[C@H]1O[C@@H](O[C@H]2[C@@H](O[C@H]3O[C@H](COC(=O)/C(C)=C/C)[C@@H](O)[C@H](O)[C@H]3O[C@@H]3O[C@H](COC(=O)/C(C)=C/C)[C@@H](O)[C@H](OC(=O)/C(C)=C/C)[C@H]3O)O[C@H](COC(=O)/C(C)=C/C)[C@@H](O)[C@@H]2O)[C@H](O)[C@@H](O)[C@@H]1O,7.25,–
CC1(CO)CCCC2(C)C3COC(=O)C3=CC(O)C12 (centres undefined),–,inactive

SMILES,max response [%],outcome
C=C1CC[C@@H]2C(C)(C)CCC[C@@]2(C)[C@@H]1CC/C(=C/C(=O)OC)COC(C)=O,-9.17,–
CS(=O)(=O)c1ccccc1N1CCN(c2nc3c(c(=O)[nH]2)CSCC3)CC1,-11.7,–
CC(=O)OC1CC2C(C)(C)C(=O)C=CC2(C)C2CC(=O)C3=C(CCC3C3=CC(O)OC3=O)C12C (centres undefined),–,inactive
CC(C)C1NC(=O)C(CC2(O)c3ccccc3N3C(=O)C(Cc4ccccc4)NC32)NC1=O (centres undefined),–,inactive
NC[C@H]1CCC[C@@H](CNC(=O)[C@@H](Cc2c[nH]c3ccccc23)NC(=O)N2CCC3(C=Cc4ccccc43)CC2)C1,–,inactive
COc1ccc(O[C@@H]2O[C@H](CO)[C@@H](O)[C@H](O)[C@H]2O)cc1OC,–,inactive
C=C1CCC(OC(C)=O)C2(C)CC3OC(=O)C(C)=C3CC12 (centres undefined),3.31,–
O=C1OC(c2ccc(O)cc2)C(O)=C1Cc1ccccc1 (centres undefined),–,inactive
CC1CC(=O)C2C(O)(C1)CC(O)C13OC1c1c(O)cccc1C(=O)C23O (centres undefined),3.15,–
CCN=C1N[C@@H]2[C@@H](O)[C@H](O)[C@@H](CO)O[C@@H]2S1,6.7,–
COc1cccc(Cn2ncc3c4sc(S(C)=O)cc4n(C)c3c2=O)c1 (centres undefined),–,inactive
CC(=O)OCC1OC(OC2COC(OC3COC(OC4C(OC5C(CO)OC(OC6CCC7(C)C(CCC8(C)C7CC=C7C9CC(C)(C)CCC9(C(=O)OC9OC(CO)C(O)C(O)C9OC9OCC(OC%10OCC(O)(CO)C%10O)C(O)C9O)C(O)CC78C)C6(C)C)C(O)C5O)OCC(O)C4O)C(O)C3O)C(O)C2O)C(OC(=O)/C=C/c2ccccc2)C(O)C1OC(C)=O (centres undefined),4.45,–
CC[C@H]1OC(=O)[C@H](C)[C@@H](O[C@H]2C[C@@](C)(OC)[C@@H](O)[C@H](C)O2)C(C)[C@@H](O[C@@H]2O[C@H](C)C[C@H](N(C)C)[C@H]2O)[C@](C)(O)C[C@@H](C)CN(C)[C@H](C)[C@@H](O)[C@]1(C)O (some centres undefined),-2.18,–
C=CC(C)(C)C12Nc3c(ccc4c3OC(C)(C)C=C4)C1(O)CC1C(=O)N3CCCC3C(=O)N12 (centres undefined),–,inactive
O=C(O)[C@H](Cc1ccccc1)Oc1ccc(-c2ccccc2)cc1,–,inactive
C=C[C@H]1[C@H](O[C@@H]2O[C@H](CO)[C@@H](O)[C@H](O)[C@H]2O)OC=C2C(=O)N3Cc4c([nH]c5ccccc5c4=O)[C@@H]3C[C@H]21,–,inactive
C/C=C/C(=O)OC1/C=C/C(O)C(OC(C)=O)CCC(=O)OC1C (centres undefined),-2.1,–
OCC(O)C(c1c[nH]c2ccccc12)c1c[nH]c2ccccc12 (centres undefined),–,inactive
C=C1CC[C@@H]2[C@@](C)(CO[C@@H]3O[C@H](CO)[C@@H](O)[C@H](O)[C@H]3O)[C@H](O)CC[C@@]2(C)[C@@H]1CC/C(C)=C/CO[C@@H]1O[C@H](CO)[C@@H](O)[C@H](O)[C@H]1O,-3.96,–

# From PubChem BioAssay (NCATS)
